In the library only some 3.4% were active in any assay of this set; here they are far more common.
GPR151 ag: activators of human GPR151, primary screen, cell-based, PathHunter beta-arrestin, luminescence; G-protein coupled receptor 151 (Homo sapiens), Q8TDV0; PathHunter beta-arrestin GPR151 cells; activation, % at 11.2 µM; 1% of 650,000 active; in the data active means activation above about 4.9%;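 further: 0% = median of compound wells and 100% = cells with positive control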
Target sequence (Q8TDV0 whole entry, looked up): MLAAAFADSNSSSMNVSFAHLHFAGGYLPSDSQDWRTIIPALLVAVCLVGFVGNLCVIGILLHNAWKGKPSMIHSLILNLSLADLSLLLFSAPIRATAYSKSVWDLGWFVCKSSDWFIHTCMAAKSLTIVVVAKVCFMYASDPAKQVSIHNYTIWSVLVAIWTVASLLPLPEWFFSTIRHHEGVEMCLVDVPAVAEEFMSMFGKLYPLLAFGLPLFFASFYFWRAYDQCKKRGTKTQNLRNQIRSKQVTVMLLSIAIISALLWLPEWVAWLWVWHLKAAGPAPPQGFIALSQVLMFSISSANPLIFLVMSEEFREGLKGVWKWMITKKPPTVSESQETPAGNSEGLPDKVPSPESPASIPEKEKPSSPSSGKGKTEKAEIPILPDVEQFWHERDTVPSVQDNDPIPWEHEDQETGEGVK
MITF inh: MITF inhibitors, primary screen, biochemical, AlphaScreen, human | AlphaScreen MITF homodimerization, bead proximity signal | inhibition, % at 2.6 µM | 0.91% of 650,000 active | AID 1259374, 2018; in the data active means inhibition above about 50%;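 further: 0% = vehicle wells with protein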
FBW7 activator: FBW7 E3 ligase activators, primary screen, biochemical, AlphaScreen, human; F-box/WD repeat-containing protein 7 (Homo sapiens), Q969H0; AlphaScreen FBW7–phospho-cyclin E peptide binding, activator screen; normalized activity (activation), % at 26.1 µM; 0.13% of 650,000 active; AID 1259310, 2017; in the data active means normalized activity above about 1.9%;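 further: purified mutant Fbw7 with reduced substrate affinity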
TEAD-YAP inh: TEAD-YAP interaction inhibition, primary screen, TEAD-YAP interaction inhibitor project, luminescence, HEK-TIYL cells. AID 1259422, 2018. TEAD-Gal4/YAP UAS-luciferase luminescence. 1.4% of 640,000 active. inhibition, % at 9.12 µM; in the data active means inhibition above about 32%;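 further: 0% = median of test compound wells and 100% = reference inhibitor wells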
Starred values were filed as active, the others as inactive.

For COC(=O)c1cccc2c1NC(c1ccc(Br)cc1)C1CC=CC21 (configuration not stated) the results were GPR151 ag 0, MITF inh 22, FBW7 activator 0 and TEAD-YAP inh -10.
`O=C(Nc1ccc(Cl)c(Cl)c1)c1n[nH]n2c1nc(=O)c1ccccc12` gave GPR151 ag -1, MITF inh 14, FBW7 activator 0 and TEAD-YAP inh 2.
Screening CCOC(=O)N1CCN(C(c2ccccn2)c2c(C)[nH]c3ccccc23)CC1 (configuration not stated) returned GPR151 ag -1, MITF inh 7, FBW7 activator 0 and TEAD-YAP inh 4.
COc1cccc(C2(NC(=O)c3cccc4c3C(=O)N(C)C4)CCCC2)c1 was read as GPR151 ag 0, MITF inh 13, FBW7 activator 0 and TEAD-YAP inh 9.
`CCOC(=O)CNC(=O)c1sc2nc(C)nc(N(C)c3ccc(C(C)C)cc3)c2c1C` gave GPR151 ag 1, MITF inh 15, FBW7 activator 2.3* and TEAD-YAP inh 0.
CNc1c(-c2nc(-c3ccc(OC)cc3)n[nH]2)nnn1Cc1ccccc1Cl was read as GPR151 ag 1, MITF inh 13, FBW7 activator 0 and TEAD-YAP inh 46*.
`COc1ccc(-c2nnc(SCC(=O)Nc3ccc(N)cc3)n2-c2ccccc2)cc1` gave GPR151 ag 0, MITF inh -92, FBW7 activator 6.5* and TEAD-YAP inh -2.
`O=C(N/N=C/c1ccc([N+](=O)[O-])cc1)c1n[nH]c2c1CCC2` gave GPR151 ag -1, MITF inh -17, FBW7 activator 0 and TEAD-YAP inh 54*.
`O=C(Nc1nc(-c2cccc3ccccc23)cs1)c1cc([N+](=O)[O-])ccc1Cl` gave GPR151 ag 0, MITF inh -2, FBW7 activator 0 and TEAD-YAP inh 44*.
Fc1ccc(-c2cn3nc4c(nc3n2)CCCC4)cc1 was read as GPR151 ag -10, MITF inh 4, FBW7 activator 0 and TEAD-YAP inh 40*.
Screening CC(=O)NC1=C(N(C)C)C(=O)c2ccccc2C1=O returned GPR151 ag 0, MITF inh -4, FBW7 activator 0 and TEAD-YAP inh -5.
For O=C(Nc1ccc2c(c1)CN(C(=O)CN1CCOC1=O)CC2)c1ccccc1Cl the results were GPR151 ag 0, MITF inh -8, FBW7 activator 0 and TEAD-YAP inh 3.
Cc1nnc2n1CCN(C(=O)/C(F)=C/c1ccccc1)CC2 was read as GPR151 ag 0, MITF inh -4, FBW7 activator 1.9* and TEAD-YAP inh -5.
COc1ccc(C(Nc2cc(C)ccn2)c2ccc3cccnc3c2O)cc1OC (configuration not stated) was read as GPR151 ag -1, MITF inh 28, FBW7 activator 0 and TEAD-YAP inh 61*.
Screening CC(=O)c1cccc(NC(=O)c2oc3ccc4c(c3c2C)C(=O)CC(C)(C)O4)c1 returned GPR151 ag 0, MITF inh 1, FBW7 activator 0 and TEAD-YAP inh 52*.
Screening COc1cccc(Cn2c(NCc3ccco3)nc3c2c(=O)n(C)c(=O)n3C)c1 returned GPR151 ag 1, MITF inh 8, FBW7 activator 0 and TEAD-YAP inh 40*.
`COc1ccccc1-n1c(SC)nc(O)cc1=O` gave GPR151 ag 0, MITF inh 2, FBW7 activator 3.9* and TEAD-YAP inh 6.
`Cc1cccnc1NC(=O)CCCC(=O)O` gave GPR151 ag -1, MITF inh 8, FBW7 activator 1 and TEAD-YAP inh 13.
For Cc1ccc(OCC(=O)Nc2cc(C)on2)c(C)c1 the results were GPR151 ag -1, MITF inh -12, FBW7 activator 0 and TEAD-YAP inh -1.
Screening Oc1ccc(Br)cc1CN1CCC(N2CCCCC2)CC1 returned GPR151 ag -1, MITF inh 46, FBW7 activator -1 and TEAD-YAP inh -1.
Screening CCC(C)n1c(SCc2ccccc2F)nc2ccsc2c1=O (configuration not stated) returned GPR151 ag 0, MITF inh 7, FBW7 activator 0 and TEAD-YAP inh -6.
CCn1c2ccccc2c2cc(CN3CCN(C(=O)c4ccc(OC)cc4)CC3)ccc21 was read as GPR151 ag 1, MITF inh 48, FBW7 activator 0 and TEAD-YAP inh 7.
Screening CC(=O)N1CCN(CC(=O)Nc2ccc3c(c2)OC(F)(F)O3)CC1 returned GPR151 ag -1, MITF inh 5, FBW7 activator 0 and TEAD-YAP inh 3.
`CC1(C)CC(=O)C2=C(C1)N(Cc1cccnc1)C(=O)NC2(C(F)(F)F)C(F)(F)F` gave GPR151 ag 0, MITF inh -5, FBW7 activator 0 and TEAD-YAP inh -4.
Screening O=C(c1cccs1)N1CCN(C2CCCC2)CC1 returned GPR151 ag 0, MITF inh 45, FBW7 activator 0 and TEAD-YAP inh -9.
CCOCCOC(=O)c1[nH]c2c(c1C)C(=O)CC(c1ccc(OC)c(OC)c1)C2 (configuration not stated) was read as GPR151 ag 0, MITF inh 9, FBW7 activator 0 and TEAD-YAP inh 21.
`Oc1c(CN2CCN(c3cccc(C(F)(F)F)c3)CC2)cc(Br)c2cccnc12` gave GPR151 ag 0, MITF inh 1, FBW7 activator -1 and TEAD-YAP inh 37*.
`CCOC(=O)c1cccc2c1NC(c1ccc(C(=O)O)cc1)C1CC=CC21` (configuration not stated) gave GPR151 ag 0, MITF inh 83*, FBW7 activator -2 and TEAD-YAP inh 8.
CCCN1C(=O)C(=O)c2cc(Br)ccc21 was read as GPR151 ag 0, MITF inh -13, FBW7 activator 0 and TEAD-YAP inh 63*.
For COc1ccc(CCNc2nc(-c3ccc(OC)nc3)ncc2C)cc1 the results were GPR151 ag -2, MITF inh 4, FBW7 activator 0 and TEAD-YAP inh 41*.
`COCCN1C(=O)/C(=C/c2ccc(OC)c(Cl)c2)SC1=S` gave GPR151 ag -1, MITF inh 11, FBW7 activator 0 and TEAD-YAP inh 3.
Screening COc1cc(OC)cc(C(=O)N2CCN(c3cc(Cl)ccc3C)CC2)c1 returned GPR151 ag 0, MITF inh 12, FBW7 activator 0 and TEAD-YAP inh 54*.

Bioassay records deposited in PubChem by The Scripps Research Institute Molecular Screening Center.
